The supplement of paper PMC10849652
Targets with a hit are over-represented here; the source holds about 7,900 in all. About 0.6% of all pairs of compound and target were hits. A number with no mark means an inactive call.

What was measured:
Test in all cases: log2 fold change, soluble protein after heating vs DMSO (PISA); higher = thermal stabilisation; K562 cells, 10 uM, 30 min; active = over 0.2 and 3.5 SD of the protein, either way, in both replicates (recomputed)
[1] = compound: C1=CC=C(C=C1)[C@H](COC2=CC3=C(C=C2)NC(=O)N3)NC(=O)C4=CC=CN(C4=O)CC5=CC(=C(C=C5)F)F
Summary of the method: (§1)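 For each measurement, 10 μM compound was applied for 30 min to K562 cells at 2×10^6 cells/mL. Aliquots were heated for 3 min across 48°C-58°C, pooled, and extracted in PBS with 0.5% NP-40 at 4°C; the supernatant after 21,000xg for 90 min was soluble protein. This was quantified by TMTpro 16plex LC-MS/MS with channel sums equalised, and thermal stability was reported relative to control samples from duplicates, on a log2 fold-change scale.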

[2] = compound: CC1=C(SC2=C1C(=N[C@H](C3=NN=C(N32)C)CC(=O)N)C4=CC=C(C=C4)Cl)C
Summary of the method: as §1

[3] = compound: CC1=C2C(=CC=C1)N=C(N(C2=O)C3=CC=CC=C3C)CN4C=NC5=C(N=CN=C54)N
Summary of the method: as §1

[4] = compound: Cc1sc2c(c1C)C(c1ccc(Cl)cc1)=N[C@@H](CC(=O)OC(C)(C)C)c1nnc(C)n1-2
Summary of the method: as §1

[5] = compound: c1ccc([C@@H]2C[C@H]2NC2CCNCC2)cc1
Summary of the method: as §1

Chain of UniProt Q96EV2 (Q96EV2 whole entry, looked up): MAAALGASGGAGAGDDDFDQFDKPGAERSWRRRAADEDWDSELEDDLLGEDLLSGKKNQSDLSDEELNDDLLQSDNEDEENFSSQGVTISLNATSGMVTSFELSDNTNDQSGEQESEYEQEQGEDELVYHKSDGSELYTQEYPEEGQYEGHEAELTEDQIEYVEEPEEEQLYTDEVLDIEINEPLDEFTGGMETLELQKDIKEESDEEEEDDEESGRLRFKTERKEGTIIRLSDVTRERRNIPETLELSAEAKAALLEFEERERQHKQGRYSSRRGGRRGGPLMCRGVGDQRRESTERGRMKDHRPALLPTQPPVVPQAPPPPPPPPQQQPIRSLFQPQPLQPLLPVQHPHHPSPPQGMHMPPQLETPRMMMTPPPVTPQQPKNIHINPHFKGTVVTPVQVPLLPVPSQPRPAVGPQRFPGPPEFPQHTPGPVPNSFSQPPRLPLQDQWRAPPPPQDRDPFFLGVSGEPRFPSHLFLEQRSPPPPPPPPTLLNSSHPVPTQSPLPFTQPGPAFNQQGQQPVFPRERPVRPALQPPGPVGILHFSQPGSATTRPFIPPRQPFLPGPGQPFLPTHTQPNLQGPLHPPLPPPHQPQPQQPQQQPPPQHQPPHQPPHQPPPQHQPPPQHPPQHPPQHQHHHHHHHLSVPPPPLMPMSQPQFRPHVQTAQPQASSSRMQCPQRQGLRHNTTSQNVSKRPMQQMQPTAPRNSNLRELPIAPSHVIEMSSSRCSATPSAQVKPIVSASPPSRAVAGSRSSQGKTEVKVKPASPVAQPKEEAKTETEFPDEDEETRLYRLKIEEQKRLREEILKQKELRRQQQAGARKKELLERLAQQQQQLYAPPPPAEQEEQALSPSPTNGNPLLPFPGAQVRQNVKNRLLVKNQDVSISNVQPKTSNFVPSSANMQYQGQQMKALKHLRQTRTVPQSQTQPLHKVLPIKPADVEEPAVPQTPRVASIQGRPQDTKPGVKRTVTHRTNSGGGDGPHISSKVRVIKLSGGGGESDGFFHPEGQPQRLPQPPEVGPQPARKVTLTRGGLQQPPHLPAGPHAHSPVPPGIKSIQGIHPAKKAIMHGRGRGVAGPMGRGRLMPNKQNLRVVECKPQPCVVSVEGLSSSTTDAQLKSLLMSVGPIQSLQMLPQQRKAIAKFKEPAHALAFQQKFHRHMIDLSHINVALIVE
Chain of UniProt Q9NR46 (Q9NR46 whole entry, looked up): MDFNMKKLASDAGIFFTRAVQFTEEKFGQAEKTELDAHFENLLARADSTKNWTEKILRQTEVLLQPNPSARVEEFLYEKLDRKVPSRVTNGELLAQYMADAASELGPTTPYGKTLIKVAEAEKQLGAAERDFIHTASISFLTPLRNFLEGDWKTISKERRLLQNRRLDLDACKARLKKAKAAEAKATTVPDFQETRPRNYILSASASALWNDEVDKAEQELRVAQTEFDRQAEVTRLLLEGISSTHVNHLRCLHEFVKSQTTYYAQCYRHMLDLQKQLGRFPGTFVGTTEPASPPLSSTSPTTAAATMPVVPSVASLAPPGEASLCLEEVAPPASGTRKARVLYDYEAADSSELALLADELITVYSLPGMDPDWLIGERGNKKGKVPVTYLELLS
Chain of UniProt Q8NBJ9 (Q8NBJ9 whole entry, looked up): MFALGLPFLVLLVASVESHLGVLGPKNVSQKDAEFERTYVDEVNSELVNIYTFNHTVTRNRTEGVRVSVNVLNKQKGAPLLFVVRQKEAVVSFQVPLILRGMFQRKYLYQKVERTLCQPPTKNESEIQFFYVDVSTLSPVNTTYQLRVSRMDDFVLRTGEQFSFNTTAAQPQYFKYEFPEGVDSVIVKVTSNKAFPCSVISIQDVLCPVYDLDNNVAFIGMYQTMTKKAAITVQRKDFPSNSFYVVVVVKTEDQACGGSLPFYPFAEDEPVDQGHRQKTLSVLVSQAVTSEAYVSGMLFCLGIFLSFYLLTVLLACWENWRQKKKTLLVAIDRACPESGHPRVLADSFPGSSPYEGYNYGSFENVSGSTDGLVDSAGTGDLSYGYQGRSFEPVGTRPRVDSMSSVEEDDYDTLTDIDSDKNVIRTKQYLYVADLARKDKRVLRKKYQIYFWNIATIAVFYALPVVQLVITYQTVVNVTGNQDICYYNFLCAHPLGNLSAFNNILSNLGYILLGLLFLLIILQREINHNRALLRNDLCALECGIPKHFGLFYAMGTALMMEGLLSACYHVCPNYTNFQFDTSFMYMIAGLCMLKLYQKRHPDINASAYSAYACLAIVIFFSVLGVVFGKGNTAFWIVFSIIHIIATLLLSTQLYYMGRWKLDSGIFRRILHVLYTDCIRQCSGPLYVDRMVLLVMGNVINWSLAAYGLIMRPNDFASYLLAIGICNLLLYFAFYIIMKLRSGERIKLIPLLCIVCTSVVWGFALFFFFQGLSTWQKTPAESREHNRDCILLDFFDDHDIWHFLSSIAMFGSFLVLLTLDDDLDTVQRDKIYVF
Chain of UniProt Q8N5L8 (Q8N5L8 whole entry, looked up): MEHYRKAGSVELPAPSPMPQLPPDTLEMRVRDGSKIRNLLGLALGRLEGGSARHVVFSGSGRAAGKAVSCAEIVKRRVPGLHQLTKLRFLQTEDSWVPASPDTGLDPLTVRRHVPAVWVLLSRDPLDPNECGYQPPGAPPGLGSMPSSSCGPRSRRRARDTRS
Chain of UniProt P40938 (P40938 whole entry, looked up): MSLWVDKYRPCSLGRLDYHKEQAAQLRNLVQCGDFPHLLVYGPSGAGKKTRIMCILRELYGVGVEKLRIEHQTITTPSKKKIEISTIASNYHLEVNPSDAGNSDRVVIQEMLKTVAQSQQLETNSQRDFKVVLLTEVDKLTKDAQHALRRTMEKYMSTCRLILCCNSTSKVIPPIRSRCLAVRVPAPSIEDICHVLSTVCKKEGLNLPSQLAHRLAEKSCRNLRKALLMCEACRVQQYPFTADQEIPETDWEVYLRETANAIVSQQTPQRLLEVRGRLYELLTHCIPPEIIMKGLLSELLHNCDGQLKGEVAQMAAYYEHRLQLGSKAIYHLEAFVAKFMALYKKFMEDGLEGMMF
Chain of UniProt Q5T160 (Q5T160 whole entry, looked up): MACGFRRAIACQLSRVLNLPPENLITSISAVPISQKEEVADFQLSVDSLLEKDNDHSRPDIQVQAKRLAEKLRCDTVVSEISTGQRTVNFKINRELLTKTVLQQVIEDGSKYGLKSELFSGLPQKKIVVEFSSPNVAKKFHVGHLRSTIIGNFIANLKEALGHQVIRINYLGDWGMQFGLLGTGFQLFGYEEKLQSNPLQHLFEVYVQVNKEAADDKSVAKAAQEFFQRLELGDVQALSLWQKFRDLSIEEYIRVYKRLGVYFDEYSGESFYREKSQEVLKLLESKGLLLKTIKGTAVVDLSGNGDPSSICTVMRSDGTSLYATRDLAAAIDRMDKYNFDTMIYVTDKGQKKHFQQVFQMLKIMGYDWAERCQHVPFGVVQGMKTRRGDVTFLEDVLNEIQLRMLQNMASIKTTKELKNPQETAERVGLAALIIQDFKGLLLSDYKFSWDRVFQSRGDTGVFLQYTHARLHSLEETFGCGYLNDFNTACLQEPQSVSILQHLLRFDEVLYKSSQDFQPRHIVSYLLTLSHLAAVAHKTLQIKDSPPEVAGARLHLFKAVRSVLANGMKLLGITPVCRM
Chain of UniProt Q9UKL0 (Q9UKL0 whole entry, looked up): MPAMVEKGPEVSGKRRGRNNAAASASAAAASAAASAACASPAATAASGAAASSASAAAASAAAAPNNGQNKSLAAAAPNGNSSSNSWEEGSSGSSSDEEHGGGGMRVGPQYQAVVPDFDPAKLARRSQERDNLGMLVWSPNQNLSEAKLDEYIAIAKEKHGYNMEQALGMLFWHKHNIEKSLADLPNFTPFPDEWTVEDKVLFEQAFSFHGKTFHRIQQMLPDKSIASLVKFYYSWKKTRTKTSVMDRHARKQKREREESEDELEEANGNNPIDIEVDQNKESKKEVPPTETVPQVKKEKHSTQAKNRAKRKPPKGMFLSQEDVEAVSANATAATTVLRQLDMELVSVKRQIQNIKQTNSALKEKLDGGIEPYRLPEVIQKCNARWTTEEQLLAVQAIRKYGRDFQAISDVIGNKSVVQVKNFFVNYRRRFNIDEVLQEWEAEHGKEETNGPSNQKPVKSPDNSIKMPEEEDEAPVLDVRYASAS
Chain of UniProt Q8TBN0 (Q8TBN0 whole entry, looked up): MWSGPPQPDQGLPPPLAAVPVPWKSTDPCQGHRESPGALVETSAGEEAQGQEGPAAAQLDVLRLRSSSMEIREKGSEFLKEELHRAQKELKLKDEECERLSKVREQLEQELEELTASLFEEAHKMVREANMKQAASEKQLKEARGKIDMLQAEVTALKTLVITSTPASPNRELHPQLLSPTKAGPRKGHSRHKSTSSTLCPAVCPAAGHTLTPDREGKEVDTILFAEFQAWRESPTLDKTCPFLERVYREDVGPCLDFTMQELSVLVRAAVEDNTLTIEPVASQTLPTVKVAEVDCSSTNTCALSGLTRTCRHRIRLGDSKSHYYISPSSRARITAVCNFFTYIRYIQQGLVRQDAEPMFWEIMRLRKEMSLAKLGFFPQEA
Chain of UniProt Q14493 (Q14493 whole entry, looked up): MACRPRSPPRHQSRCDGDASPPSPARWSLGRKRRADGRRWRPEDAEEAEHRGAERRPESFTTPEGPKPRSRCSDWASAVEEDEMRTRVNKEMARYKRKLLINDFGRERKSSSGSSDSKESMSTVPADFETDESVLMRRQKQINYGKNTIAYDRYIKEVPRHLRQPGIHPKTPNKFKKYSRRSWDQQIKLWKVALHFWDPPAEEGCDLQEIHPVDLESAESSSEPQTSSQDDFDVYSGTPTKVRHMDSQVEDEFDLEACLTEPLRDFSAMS
Chain of UniProt O95059 (O95059 whole entry, looked up): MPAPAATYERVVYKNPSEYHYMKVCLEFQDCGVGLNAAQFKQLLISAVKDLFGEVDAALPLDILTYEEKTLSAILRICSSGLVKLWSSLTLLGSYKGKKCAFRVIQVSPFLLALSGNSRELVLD
Chain of UniProt Q9BUV8 (Q9BUV8 whole entry, looked up): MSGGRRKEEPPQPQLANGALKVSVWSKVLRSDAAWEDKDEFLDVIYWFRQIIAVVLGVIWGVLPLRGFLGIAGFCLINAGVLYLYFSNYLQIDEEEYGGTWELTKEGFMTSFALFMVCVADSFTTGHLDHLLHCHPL

| Target | log2 fold change [1] | log2 fold change [2] | log2 fold change [3] | log2 fold change [4] | log2 fold change [5] |
| --- | --- | --- | --- | --- | --- |
| RNPS1 (UniProt Q15287) | -0.019 | 0.001 | 0.032 | 0.119 | 0.061 |
| RABGAP1L isoform 3 (UniProt Q5R372) | 0.007 | 0.024 | 0.033 | -0.015 | -0.005 |
| SLBP (UniProt Q14493) | -0.092 | -0.056 | 0.042 | 0.059 | 0.034 |
| RBM25 (UniProt P49756) | -0.025 | 0 | 0.005 | 0.051 | 0.112 |
| RPS19 (UniProt P39019) | 0.108 | -0.158 | -0.197 | 0.107 | -0.002 |
| RALA (UniProt P11233) | 0.021 | 0.046 | 0.027 | -0.016 | 0.069 |
| RAB5IF isoform 5 (UniProt Q9BUV8) | 0.003 | 0.101 | 0.024 | -0.08 | 0.028 |
| SHCBP1 (UniProt Q8NEM2) | 0.018 | -0.176 | 0.138 | -0.089 | -0.056 |
| RPS15 (UniProt P62841) | 0.126 | -0.113 | -0.02 | 0.122 | 0.106 |
| RAB3IL1 (UniProt Q8TBN0) | 0.018 | -0.013 | 0.078 | -0.03 | -0.076 |
| RCOR3 isoform 3 (UniProt Q9P2K3) | -0.139 | 0.087 | 0.111 | -0.06 | 1.27 (active) |
| RIOK3 (UniProt O14730) | -0.015 | -0.008 | -0.016 | -0.008 | 0.024 |
| SETMAR (UniProt Q53H47) | 0.001 | 0.096 | 0.033 | -0.031 | -0.02 |
| RPS4X (UniProt P62701) | 0.105 | -0.255 | -0.232 | 0.148 | 0.001 |
| RPS20 isoform 2 (UniProt P60866) | -0.002 | -0.114 | -0.051 | 0.059 | 0 |
| RRP36 (UniProt Q96EU6) | 0.119 | -0.266 | -0.228 | 0.245 | 0.019 |
| SGPL1 (UniProt O95470) | 0.041 | -0.014 | 0.005 | 0.049 | -0.004 |
| RAD50, A0A494C0Y7 | -0.1 | -0.003 | 0.194 | 0.104 | 0.118 |
| RRAS2 isoform 4 (UniProt P62070) | 0.045 | -0.017 | -0.062 | -0.03 | 0.011 |
| SLC18B1 (UniProt Q6NT16) | 0.015 | 0.028 | 0.061 | 0.009 | -0.039 |
| RPS16 (UniProt P62249) | 0.049 | -0.149 | -0.192 | 0.043 | -0.003 |
| RCOR1 (UniProt Q9UKL0) | -0.113 | 0.021 | 0.114 | 0.006 | 0.856 (active) |
| RPA3 (UniProt P35244) | 0.008 | 0.09 | -0.055 | -0.146 | -0.03 |
| SERINC3 (UniProt Q13530) | -0.062 | 0.045 | 0.071 | -0.062 | 0.133 |
| SCAMP2 (UniProt H3BUB6) | 0.03 | -0.017 | 0.308 | 0.15 | 0.135 |
| RPP25L (UniProt Q8N5L8) | 0.032 | -0.018 | 0.026 | 0.143 | 0.033 |
| RBM17 (UniProt Q96I25) | -0.038 | 0.017 | 0.049 | 0.003 | -0.013 |

| Target | log2 fold change [1] | log2 fold change [2] | log2 fold change [3] | log2 fold change [4] | log2 fold change [5] |
| --- | --- | --- | --- | --- | --- |
| SH3PXD2B (UniProt A1X283) | 0.07 | 0.029 | 0.001 | -0.038 | -0.046 |
| SH3GLB2 (UniProt Q9NR46) | -0.029 | 0.064 | 0.029 | 0.004 | -0.063 |
| RPS21 (UniProt P63220) | -0.008 | -0.047 | 0.028 | 0.017 | 0.02 |
| RARS2 (UniProt Q5T160) | 0.021 | 0.046 | 0.044 | -0.026 | -0.007 |
| SDHAF2 (UniProt Q9NX18) | -0.02 | 0.078 | -0.013 | -0.097 | -0.096 |
| RBM27 (UniProt Q9P2N5) | -0.015 | 0.005 | 0.049 | 0.029 | -0.01 |
| RAC3 (UniProt P60763) | -0.006 | 0.028 | 0.029 | -0.025 | -0.147 |
| RFC3 (UniProt P40938) | -0.005 | 0.028 | 0.029 | -0.019 | -0.074 |
| RBM33 (UniProt Q96EV2) | 0.002 | -0.018 | 0.029 | -0.004 | 0.012 |
| SCD (UniProt O00767) | 0.011 | -0.019 | 0.012 | 0.054 | 0.027 |
| RCN3 (UniProt Q96D15) | 0.016 | 0.032 | -0.061 | -0.01 | 0.023 |
| RSRC2 (UniProt Q7L4I2) | 0.034 | 0 | -0.045 | 0.022 | 0.085 |
| SCAF11 (UniProt Q99590) | -0.104 | -0.098 | 0.021 | 0.064 | 0.016 |
| RSL1D1 (UniProt O76021) | 0.18 | -0.349 | -0.241 | 0.178 | 0.031 |
| SEC23A (UniProt Q15436) | 0.006 | 0.052 | 0.078 | 0.027 | 0.075 |
| SCCPDH (UniProt Q8NBX0) | -0.047 | 0.087 | 0.002 | -0.003 | -0.059 |
| RPP14 (UniProt O95059) | 0.044 | -0.023 | -0.028 | 0.002 | -0.009 |
| SEC31A (UniProt O94979) | -0.067 | 0.034 | 0.09 | -0.03 | -0.006 |
| RBBP6 (UniProt Q7Z6E9) | 0.094 | 0.119 | -0.017 | 0.066 | -0.32 |
| SLC12A9 (UniProt Q9BXP2) | 0.013 | -0.002 | 0.014 | -0.035 | 0.028 |
| RAVER1 (UniProt E9PAU2) | -0.138 | -0.204 | 0.283 | -0.19 | 0.053 |
| SAFB2 (UniProt Q14151) | 0.051 | -0.087 | -0.103 | 0.045 | 0 |
| RRP12 (UniProt Q5JTH9) | -0.015 | -0.068 | 0.045 | 0.001 | 0 |
| SFXN5 (UniProt Q8TD22) | -0.079 | 0.024 | -0.11 | 0.007 | -0.061 |
| SIDT2 isoform 2 (UniProt Q8NBJ9) | -0.005 | -0.005 | 0.018 | -0.115 | 0.088 |
| SCAF8 isoform 2 (UniProt Q9UPN6) | -0.072 | 0.099 | 0.254 | -0.016 | 0.012 |
